Experimental data reported in PubChem BioAssay AID1986 (Sanford-Burnham Center for Chemical Genomics, 2009).
In all, about 290,000 compounds went through this assay and about 890 (0.31%) were called active. Cut-off read from the data, not from the text of the source: active = inhibition mostly above about 52% (no sharp cut-off); inactive = mostly below about 76%. The entries come from a sample that favours actives as a whole.

Assay: inhibitors of HIV fusion peptide binding, primary screen, biochemical, uHTS, fluorescence dequenching (AID 1986)
Settings: cell-free peptide binding, 30 min, stronger effect = higher value
[1] = measured here: repeat confirmation average inhibition, at 18.6 µM

SMILES	inhibition (at 20 µM)	inhibition [1]
Cc1sc2nc(C3CC3)nc(N3CCN(S(=O)(=O)c4ccc(F)cc4)CC3)c2c1C	-0.3% (inactive)	–
Cc1c(NC(=O)/C(=C/c2cccs2)c2cccs2)c(=O)n(-c2ccccc2)n1C	6.2% (inactive)	–
O=C(O)c1cc(-c2ccc(/C=C3\NC(=O)N(c4ccccc4)C3=O)o2)ccc1Cl	32.2% (inactive)	–
CC(C)NC(=O)/C(C#N)=C/c1ccc(N(C)C)o1	82.3% (active)	64.2%
N#Cc1c(NC(=S)NC(=O)c2ccccc2)sc2c1CCC2	14.9% (inactive)	–
COc1ccccc1/C=c1\sc2nc(-c3ccco3)nn2c1=O	36.3% (inactive)	–
O=C(CN1C(=O)C2CC=CCC2C1=O)NCc1cccs1 (stereo not given)	-0.4% (inactive)	–
N#C/C(=C\c1ccc(N2CCCCC2)o1)C(N)=O	91.9% (active)	–
COc1ccc(/C=C2\C(=O)NC(=S)N2C(=O)c2ccc(F)cc2)cc1	70.6% (active)	59.8%
CN(c1ccccc1)c1ccc(/C=C(\CCC(=O)O)c2nc3ccccc3s2)cc1[N+](=O)[O-]	65% (active)	–
Cc1ccc(N=C2NC(=O)/C(=C/c3cn(C)c4ccccc34)S2)cc1C	74.7% (active)	73.2%
CC(C(=O)O)N1C(=O)/C(=C/C=C/c2ccco2)SC1=S (stereo not given)	88.9% (active)	–
COc1ccccc1CNc1ccccc1F	-1.2% (inactive)	–
Cc1ccc2c(C(=O)CN3CCCC(C)C3)c(C)[nH]c2c1 (stereo not given)	-0.5% (inactive)	–
COc1cc(CO)cc(Br)c1OCC(=O)O	0% (inactive)	–
O=C1/C(=C\c2cc(Cl)c(O)c(Cl)c2)SC(=S)N1Cc1ccccc1	159% (inactive)	–
COc1ccccc1-c1nc(S(=O)(=O)c2ccc(Cl)cc2)c(N(C)C)o1	0.1% (inactive)	–
O=C(COC(=O)c1cc[n+]([O-])cc1)Nc1ccc(SC(F)F)cc1	2.4% (inactive)	–
O=C(CN1C(=O)/C(=C\c2cccs2)SC1=S)Nc1cccc(C(=O)O)c1	32.4% (inactive)	–
Oc1c(Br)cc(/C=N/n2c(-c3ccccc3)n[nH]c2=S)c(O)c1Br	53.2% (active)	–
COC(=O)/C=c1/sc2nc3ccccc3n2c1=O	6.3% (inactive)	–
Cc1nc(SCC(=O)N2c3ccccc3Sc3ccccc32)n[nH]1	-1.2% (inactive)	–
CCOCCCNc1nc2c(C)cccn2c(=O)c1/C=C1\SC(=S)N(C(C)CC)C1=O (stereo not given)	94.5% (active)	–
COC(=O)c1cc(S(=O)(=O)NCCc2ccc(Cl)cc2)c[nH]1	1.3% (inactive)	–

SMILES	inhibition (at 20 µM)	inhibition [1]
COc1cc(OC)cc(C(=O)N2CCN(C(=O)c3ccc(-c4ccccc4)cc3)CC2)c1	-0.7% (inactive)	–
CC(C)(C)C(=O)NC(=S)Nc1ccccc1C(N)=O	-0.3% (inactive)	–
CCOC(=O)CC1C(=O)NCCN1c1nc2c(C)cccn2c(=O)c1/C=C1\SC(=S)N(CC(C)C)C1=O (stereo not given)	117% (active)	–
Cc1cc(C)c(C(=O)Nc2ccc(S(=O)(=O)Nc3onc(C)c3C)cc2)c(C)c1	0.9% (inactive)	–
Cc1ccc(/C=C(\C#N)C(=O)Nc2ccccn2)o1	0.3% (inactive)	–
Cc1nc(SCc2ccccc2)[nH]c(=O)c1CC(=O)OCC(C)C	0.8% (inactive)	–
O=[N+]([O-])c1nn(-c2ccc3c(c2)OCCO3)n(O)c1=NCc1ccccc1Cl	1.5% (inactive)	–
COc1ccnc(CN(C)C(=O)C2CCC(=O)N(Cc3cccc(C(F)(F)F)c3)C2)c1 (stereo not given)	4.4% (inactive)	–
Cc1ccc(-c2csc3ncnc(SCC(=O)O)c23)cc1	0.9% (inactive)	–
C=C1c2cccc(O)c2C(O)=C2C(=O)[C@]3(O)C(O)=C(C(N)=O)C(=O)[C@@H](N(C)C)[C@@H]3[C@@H](O)[C@H]12	63.7% (active)	–
O=C(O)CN1C(=O)/C(=C/c2ccc(N3CCCCC3)o2)SC1=S	7.4% (inactive)	–
COc1ccccc1NC(=O)N(Cc1cc2cc(OC)c(OC)cc2[nH]c1=O)CC1CCCO1 (stereo not given)	-1.5% (inactive)	–
Cc1ccc(-c2csc3ncnc(SCc4ccc(C(=O)O)cc4)c23)cc1	66.8% (active)	–
N#CC1=C(N)OC2=C(CC/C2=C\c2ccc(F)cc2)C1c1ccc(F)cc1 (stereo not given)	73.8% (inactive)	40.5%
COc1ccc(/C=N/N=C2/NC(=O)C(CC(=O)O)S2)cc1OCc1ccc(Cl)cc1 (stereo not given)	44% (inactive)	–
COC(=O)c1ccc(CSc2nc3ccccc3[nH]2)o1	1.5% (inactive)	–
O=C1NC(=S)N(C(=O)c2ccc(F)cc2)/C1=C/c1cccnc1	4.6% (inactive)	–
COc1ccc(Br)cc1/C=c1\sc2nc(-c3ccco3)nn2c1=O	56.1% (active)	–
O=C(Nc1ccc(Cl)cc1)Nc1ccc2c(c1)OCO2	-0.2% (inactive)	–
O=C(COC(=O)c1ccc2c(c1)C(=O)N(Cc1ccco1)C2=O)NCC(F)(F)F	1.5% (inactive)	–
COc1ccc(C(=O)NNC(=O)Cc2ccc(Cl)cc2)cc1	0.6% (inactive)	–
O=C(Cn1cccc1C(=O)c1ccccc1)NCc1ccc2c(c1)OCO2	-0.1% (inactive)	–
O=c1c2ccccc2c(/C=N/NS(=O)(=O)c2ccccc2)c(O)n1-c1ccccn1	109% (active)	78.3%
CCOc1cc(/C=N/N=C2/NC(=O)C(CC(=O)O)S2)ccc1OCc1ccccc1Cl (stereo not given)	53% (inactive)	36.4%

SMILES	inhibition (at 20 µM)	inhibition [1]
O=C(Nc1nnc(-c2ccco2)s1)C1CCCCC1	2.3% (inactive)	–
N=C1/C(=C/c2coc3ccccc3c2=O)C(=O)N=C2SC(c3ccco3)=NN12	114% (active)	–
COc1cccc(CC(=O)NC2CCCN(Cc3ccc(Cl)cc3)C2)c1 (stereo not given)	-1% (inactive)	–
O=c1oc2c(O)c(O)cc3c(=O)oc4c(O)c(O)cc1c4c23	54.2% (active)	–
COc1ccc(NC(=O)/C(C#N)=C\C=C\c2ccco2)cc1	73.2% (inactive)	-0.6%
CC1=NN(C(=O)c2ccccc2C)C(O)(c2ccc(Cl)cc2)C1 (stereo not given)	-2.2% (inactive)	–
O=C1/C(=C/C=C/c2ccccc2)Oc2c1ccc(O)c2CN1CCN(CCO)CC1	128% (inactive)	–
CCOC(=O)NC(=O)CSc1nc(C)cc(C(F)(F)F)c1C#N	4.9% (inactive)	–
O=S1(=O)C=CC(c2ccccc2)C1 (stereo not given)	0.2% (inactive)	–
O=C(CN(c1ccc(F)cc1)S(=O)(=O)c1ccc2c(c1)OCCO2)NCC1CCCO1 (stereo not given)	1.4% (inactive)	–
CO/N=C(\c1nonc1N)N1CCN(c2ccc(Cl)cc2[N+](=O)[O-])CC1	-0.3% (inactive)	–
Cc1cc(-c2csc(NC(=O)c3ccc(=O)[nH]c3)n2)c(C)n1Cc1ccccc1	84.8% (inactive)	2.3%
CC1=N/C(=C/c2ccco2)C(=O)O1	41.7% (inactive)	–
Cc1ccc(C(=O)C2=C(O)C(=O)N(Cc3ccco3)C2c2cccc(Cl)c2)o1 (stereo not given)	25.7% (inactive)	–
CC(C)OC(=O)c1cccc2c1C(=O)c1ccccc1-2	-0.7% (inactive)	–
O=C1OC(c2cccs2)=N/C1=C/c1ccc(-c2cccc(C(=O)O)c2)o1	53% (inactive)	13.5%
CCOC(=O)c1ccc(N2C(=O)c3n[nH]c(C)c3C2c2ccco2)cc1 (stereo not given)	-0.8% (inactive)	–
COc1cc(/C=C2/C(=N)N3C(SC)=NSC3=NC2=O)ccc1OC(=O)c1ccco1	59.5% (inactive)	17.2%
CC1(C)NC(=O)N(CC(O)CN(Cc2ccccc2)Cc2ccccc2)C1=O (stereo not given)	0.1% (inactive)	–
Cc1nc(NC(=O)CSc2cc(C)c3ccccc3n2)c(Cl)cc1Cl	-0.4% (inactive)	–
COC(=O)c1c(NC(=O)C2COc3ccccc3O2)sc2c1CCN(Cc1ccccc1)C2 (stereo not given)	3.6% (inactive)	–
CCOC(=O)N1CCc2c(sc3ncn(C)c(=O)c23)C1	-2.6% (inactive)	–
O=C(O)c1ccc(/C=N/Nc2nnnn2-c2ccccc2)cc1	2.1% (inactive)	–
COC(=O)Cc1cccc2c(=O)c3ccccc3oc12	-2% (inactive)	–

SMILES	inhibition (at 20 µM)	inhibition [1]
CS(=O)(=O)C1=NSC2=NC(=O)/C(=C\c3ccc(OC(=O)c4ccco4)cc3)C(=N)N21	47.4% (inactive)	–
Cc1c(C(=O)Nc2cccnc2Cl)oc2ccccc12	-1% (inactive)	–
Cc1ccc(/C=C(\CCC(=O)O)c2nc3ccccc3s2)cc1[N+](=O)[O-]	27.3% (inactive)	–
Cc1ccc2c(nc3s/c(=C/c4cccs4)c(=O)n32)c1C	-1.1% (inactive)	–
CC(=O)Nc1ccc(NC(=O)CC2Nc3cccc4cccc(c34)NC2=O)cc1 (stereo not given)	67.6% (inactive)	-1.4%
COc1cccc(NC(=O)Cn2nnc(C(=O)Nc3cc(Cl)ccc3OC)c2N)c1	1.3% (inactive)	–
CCOC(=O)c1ccccc1N1C(=O)C2Sc3[nH]c(=O)sc3C(/C=C/c3ccccc3)C2C1=O (stereo not given)	31.6% (inactive)	–
COC/C=C/C1=CC2=CC(=O)C(C)(OC(=O)c3ccco3)C(=O)C2=CO1 (stereo not given)	51% (active)	–
CCn1c(=O)c2c(nc3n2CCCN3CCc2ccc(OC)c(OC)c2)n(C)c1=O	-0.3% (inactive)	–
O=c1cc(O)c2sc(Nc3ccc(F)cc3)nc2[nH]1	23.5% (inactive)	–
O=C(NC1CC2CCCC(C1)N2Cc1ccco1)NC12CC3CC(CC(C3)C1)C2 (stereo not given)	0.1% (inactive)	–
COC/C=C/C1=CC2=CC(=O)C(C)(OC(=O)CCC(=O)OC)C(=O)C2=CO1 (stereo not given)	45% (inactive)	–
O=C1NC(=O)/C(=C\c2ccccc2OCc2ccccc2)S1	47.5% (inactive)	–
O=C(Nc1cccc(O)c1)c1ccc([N+](=O)[O-])cc1Cl	0.3% (inactive)	–
COc1ccccc1N1C(C)=CC(=C(C#N)c2nc3ccccc3s2)C=C1C	26.5% (inactive)	–
O=C1N/C(=N\S(=O)(=O)Cc2ccccc2)S/C1=C/c1cccc([N+](=O)[O-])c1	30.7% (inactive)	–
C[C@@H]1Cc2c(O)c(O)cc(O)c2C(=O)O1	27.3% (inactive)	–
Oc1c(Cl)cc(Cl)cc1C=Nc1ccc(N2CCOCC2)cc1	1.6% (inactive)	–
O=C(O)C(Cc1ccccc1)N1C(=O)/C(=C/C=C/c2ccco2)SC1=S (stereo not given)	69.2% (active)	–
COc1cc(/C=C2/SC(=S)N(Cc3ccccc3)C2=O)cc(Cl)c1O	119% (active)	88%
COc1ccc(-n2c(C)cc(/C=C3\SC(=S)NC3=O)c2C)cc1	32.3% (inactive)	–
